In experiment [1] the test system is CLZ3 (HCA2 human fibroblast dual HR-NHEJ reporter). In words: NHEJ repair efficiency (GFP+ cells) relative to control (log10 fold); higher = more non-homologous end joining. Conditions: 5 µM; doxycycline 0.5 ug/mL.
For experiment [2] the test system is unchanged. In words: HR repair efficiency (tdTomato+ cells) relative to control (log10 fold); higher = more homologous recombination. The settings on record: 5 µM; doxycycline 0.5 ug/mL.

Where a name gives a salt, the structure may show the parent alone. ± gives the standard deviation of the averaged measurements.
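Wherever HR repair efficiency (tdTomato+ cells) relative to control is given: compound given one day before doxycycline, which switches on I-SceI endonuclease expression to create double-strand breaks within the integrated reporter.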
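Wherever NHEJ repair efficiency (GFP+ cells) relative to control is given: compound given one day ahead of doxycycline, which switches on I-SceI endonuclease to cut the chromosomally integrated reporter and create DSBs.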

As for `C=C(C(=O)O)[C@@H]1CC[C@@H](C)[C@@H]2CCC(C)=C[C@@H]21` [Artemisinic acid], the “NHEJ repair efficiency (log10)” value in experiment [1] came out at 0.0135. Further, in experiment [2], the “HR repair efficiency (log10)” value was found to be 0.116.
`O=C(C=Cc1ccc(O)c(O)c1)O[C@H]1[C@H](O)C[C@](O)(C(=O)O)C[C@H]1OC(=O)C=Cc1ccc(O)c(O)c1` [Isochlorogenic Acid C (4,5-Di-O-Caffeoylquinic Acid)]: the “NHEJ repair efficiency (log10)” value in experiment [1] is 0.021. Further, the “HR repair efficiency (log10)” value in experiment [2] was -0.0644.
The corresponding values for `CC1(C)[C@H](OC(=O)c2ccccc2)CC[C@]2(C)C3=C([C@@H](O)C[C@@H]12)[C@@]1(C)CC[C@@]2(C)CC[C@@](C)(COC(=O)c4ccccc4)C[C@H]2[C@]1(C)CC3` [3,29-Dibenzoyl Rarounitriol] are -0.00463 and 0.103.
The corresponding values for `O=C(C=Cc1ccc(O)c(O)c1)O[C@@H]1C[C@@](O)(C(=O)O)C[C@@H](O)[C@@H]1O` [5-Caffeoylquinic Acid] are -0.0761 and -0.0365.
As to `C[N+]1(C)CCCC1C(=O)O` (stereo unspecified) [Stachydrine Hydrochloride], the “NHEJ repair efficiency (log10)” value in experiment [1] is -0.0485. Further, in experiment [2], the “HR repair efficiency (log10)” value was 0.12.
For the compound `CC[C@@H]1[C@H]2CCCCN3[C@H]2[C@H](C[C@H]3[C@@H]2C[C@H](C)C(=O)O2)[C@@H]2[C@H]1OC(=O)[C@H]2C` [Tuberostemonine], in experiment [1], the “NHEJ repair efficiency (log10)” value was 0.233. In experiment [2], the “HR repair efficiency (log10)” value is -0.0247.
For the compound `O=c1c(-c2ccc(O)cc2)coc2c([C@@H]3O[C@H](CO)[C@@H](O)[C@H](O)[C@H]3O)c(O)ccc12` [Puerarin], in experiment [1], the “NHEJ repair efficiency (log10)” value was 0.0163. For the same compound, the “HR repair efficiency (log10)” value in experiment [2] worked out at 0.038.
As to `COc1cc([C@@H]2[C@H]3CO[C@@]4(O)C(=O)[C@@H]2C=C([C@H]2Oc5cc(O)cc(O)c5C(=O)[C@@H]2O)[C@@H]34)ccc1O` [Silydianin], the “NHEJ repair efficiency (log10)” value in experiment [1] is -0.0155 ± 0.092. For the same compound, the “HR repair efficiency (log10)” value in experiment [2] was 0.076 ± 0.0068.
The corresponding values for `COc1cc2oc(=O)ccc2c(OC)c1O` [Fraxinol] are 0.0138 and 0.0872.
As for `OC[C@H]1O[C@@H](Oc2cc(O)cc(/C=C/c3ccc(O)cc3)c2)[C@H](O)[C@@H](O)[C@@H]1O` [Polydatin], the “NHEJ repair efficiency (log10)” value in experiment [1] is 0.036. Moreover, the “HR repair efficiency (log10)” value in experiment [2] was 0.288.
The corresponding values for `COc1cc(-c2cc(=O)c3c(O)c(OC)c(O)cc3o2)ccc1O` [Jaceosidin] are -0.028 and -0.105.
The corresponding values for `CC1=C2C(=O)O[C@@H](c3ccoc3)[C@]2(C)CCC1` [Fraxinellone] are 0.105 and 0.113.
With `COc1c(O)cc2c(c1O)[C@@H]1O[C@H](CO)[C@@H](O)[C@H](O)[C@H]1OC2=O` [Bergenin], the “NHEJ repair efficiency (log10)” value in experiment [1] is 0.0025. Also, the “HR repair efficiency (log10)” value in experiment [2] is -0.0334.
The corresponding values for `O=c1c(O)cc([C@H]2Oc3cc(O)cc(O)c3C[C@H]2O)cc2c([C@H]3Oc4cc(O)cc(O)c4C[C@H]3O)cc(O)c(O)c12` [Theaflavin] are 0.0294 and 0.0415.
The corresponding values for `COc1ccc(-c2cc(=O)c3c(O)cc(O[C@@H]4O[C@H](CO[C@@H]5O[C@@H](C)[C@H](O)[C@@H](O)[C@H]5O)[C@@H](O)[C@H](O)[C@H]4O)cc3o2)cc1O` [Diosmin] are -0.157 and -0.0408.
The corresponding values for `O=c1cc(-c2ccc(O[C@@H]3O[C@H](CO)[C@@H](O)[C@H](O)[C@H]3O)cc2)oc2cc(O)c([C@@H]3O[C@H](CO)[C@@H](O)[C@H](O)[C@H]3O[C@@H]3OC[C@H](O)[C@H](O)[C@H]3O)c(O)c12` [Vaccarin] are -0.0315 and -0.086.
Consider `COc1c2ccoc2c(OC[C@@H](O)C(C)(C)O)c2oc(=O)ccc12` [Byakangelicin], for which the “NHEJ repair efficiency (log10)” value in experiment [1] stood at 0.0236. Besides, the “HR repair efficiency (log10)” value in experiment [2] is -0.0476.
The corresponding values for `O=c1c(O)c(-c2cc(O)c(O)c(O)c2)oc2cc(O)cc(O)c12` [Myricetin] are 0.0547 and 0.02.
The corresponding values for `O=C(/C=C/c1ccc(O[C@@H]2O[C@H](CO)[C@@H](O)[C@H](O)[C@H]2O)cc1)c1ccc(O)cc1O` [Isoliquiritin] are -0.0606 and -0.0597.
Take `O=c1oc2c(O)cc(O)cc2c2oc3cc(O)c(O)cc3c12` [Isodemethylwedelolacton]: in experiment [1], the “NHEJ repair efficiency (log10)” value was -0.0118. In experiment [2], the “HR repair efficiency (log10)” value stood at 0.0907.
The corresponding values for `O=C(O)c1cc(O)c2c(c1)[C@H]([C@H]1c3cc(CO)cc(O)c3C(=O)c3c(O[C@@H]4O[C@H](CO)[C@@H](O)[C@H](O)[C@H]4O)cccc31)c1cccc(O[C@@H]3O[C@H](CO)[C@@H](O)[C@H](O)[C@H]3O)c1C2=O` [Sennoside C] are -0.0248 and 0.148.
The corresponding values for `OC[C@H]1O[C@H](OC[C@H]2O[C@H](O[C@]3(CO)O[C@H](CO)[C@@H](O)[C@@H]3O)[C@H](O)[C@@H](O)[C@@H]2O)[C@H](O)[C@@H](O)[C@H]1O` [Raffinose] are -0.133 and -0.00512.
For the compound `COC(=O)C1=CO[C@@H](O[C@@H]2O[C@H](CO)[C@@H](O)[C@H](O)[C@H]2O)[C@@H]2[C@@]3(C)O[C@H]3[C@@H](O)[C@]12O` [Sesamoside], the “NHEJ repair efficiency (log10)” value in experiment [1] is -0.0395. Further, in experiment [2], the “HR repair efficiency (log10)” value is -0.1.

Values taken from the supplement of paper PMC7380943.
